Assay results from PMC12864922, “TDP-43 directly inhibits mRNA accumulation in neurites through modulation of mRNA stability”.
The full ranking holds about 9,900 sequences; the median of “r (bound/input frequency ratio)” is about 0.7, and the highest 2% start at about 6.5. Shown is part of a subset that was picked to be rich in the highest values.

B1: ENSMUSG00000022095.20|Fam160b2 (ssRNA)
RNA: GGGAGUUCUACAGUCCGACGAUCGCUUCGAUAUCCGCAUGCUAGGUGGGGGAAGAUUCCUGCCUGUGUACUUCUGCCCACGGGCAGUCUCCUGCCUGGCCAUGCUGCCACUCUGUCCUCCAUGCCGGGGACUUCAGCUGCAGGACACCUCACCUGUUGACCCCACGAGCUGAGGUUUCAAGGAGGUGCUGGCUCCUAAGGCAGUGGUAUUCUUGGAGCCUUUUAGAGGAGCUAGAGGAUGGCCAGUGAGCGCCUAGAUGCUGCCCUGCAUGUGUUGCGUGACUAUCUCUGCUAUAUUGUGACCCUCUUGCGGUCGCACUAGUGUGGAAUUCUCGGGUGUCAAGG
B2: ENSMUSG00000058297.107|Spock2|69:74 (ssRNA)
RNA: GGGAGUUCUACAGUCCGACGAUCGCUUCGAUAUCCGCAUGCUAUGAGGCAGGACCUGUACACACAGCAAGGCUUACUAUCCGUCUCCUGACAUCCGAAGAGCUCGUCGCAGCACACACUAAUGGCCCUUGGGCUGCACGUGGUUAAGCAUAGCUGUCUCUGUGGCCCAACACAAAGAGGUAAACUUACUUAAAACACAGGGGUUUUGUUGCUGUUUGUUUUUUGUUAGUUUGUUUGUUGAUAAUUGGAUUGAGGAGUUAAUCCUCUGUCACAAUGUCAAAAGCAUGGACAUCCCUGAUAGAUUCUCUUGCGGUCGCACUAGUGUGGAAUUCUCGGGUGUCAAGG
B3: ENSMUSG00000061578.1365|Ksr2|224:228 (ssRNA)
RNA: GGGAGUUCUACAGUCCGACGAUCGCUUCGAUAUCCGCAUGCUACAGGACAGCCCAGCUUCCCACUCCAGACAUGUUGUUCUUACAUCUCUGACCCAGUGAUCUUUCUAGGGGUCUGUCACAUGUCCCAACAGGUGGACAGCUCUCCAAGUCACCAACCUGAGGAAAAUAUCCCUCCUUGUAAAAAGGCUUUCUCUUUGUAAAUGAUUCUGUUGCCUUUUUCUAAACACAAAGUAUAUAUACCUAUAAAUGCUAUAUAUAUUAUAUAACACAAUAUACAUAAAGACUACUUCUUGUACAGCCCUCUCUUGCGGUCGCACUAGUGUGGAAUUCUCGGGUGUCAAGG
B4: ENSMUSG00000004113.365|Cacna1b (ssRNA)
RNA: GGGAGUUCUACAGUCCGACGAUCGCUUCGAUAUCCGCAUGCUAUAUACAAAGGCACAAUACCCUGAAACUUUAACAGAGUAUUUUAUUCCAGUAGGGUAAAAUUAAACGGGACUCUUGGACUGCGCAUGUGACUGCACCCACGUUGCAACAGAGAAGGAUGUGCAUUUUGAUACUGAUGUUCUGUCUCUGUUCCAGCCCCAGCCCCCUUUUCUCUUGAGUGUUGAAUGUAUACAUUCUGUGUGGAACUACAGCUGCCUCAGACAAUCCUGGGUUGGGAAUCAUCUUUAUCCCACAUCAACAUACUCUUGCGGUCGCACUAGUGUGGAAUUCUCGGGUGUCAAGG

These binders were tested against TDP-43 (Homo sapiens, UniProt Q13148 1-414) (assay: RNA Bind-n-Seq with designed 260-mer pool; 25 mM Tris-HCl, 150 mM KCl, 3 mM MgCl2, BSA (printed 500 mg/mL), 20 units/mL SUPERase IN; pH not stated; 500 nM RNA pool, 1 h, 4 C; TDP-43 5, 50, 500 nM; high values mean tight binding). Conditions: protein: recombinant; tags: SBP (GST cleaved off with PreScission; pGEX-GST-SBP).
Chain of TDP-43 (Q13148 whole entry): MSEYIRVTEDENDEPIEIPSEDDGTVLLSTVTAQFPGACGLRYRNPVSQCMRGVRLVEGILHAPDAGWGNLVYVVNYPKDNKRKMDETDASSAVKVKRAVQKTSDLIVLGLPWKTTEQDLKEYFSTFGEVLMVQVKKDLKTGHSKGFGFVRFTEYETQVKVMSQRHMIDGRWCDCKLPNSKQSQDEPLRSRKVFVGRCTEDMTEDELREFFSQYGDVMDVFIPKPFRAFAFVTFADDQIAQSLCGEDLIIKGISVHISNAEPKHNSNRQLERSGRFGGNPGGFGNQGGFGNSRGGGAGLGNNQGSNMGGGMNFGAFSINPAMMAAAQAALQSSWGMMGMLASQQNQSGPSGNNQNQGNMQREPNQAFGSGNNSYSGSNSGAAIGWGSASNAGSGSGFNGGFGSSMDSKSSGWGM
How it was run: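 Recombinant SBP-tagged TDP-43 at 5, 50 or 500 nM was captured on streptavidin beads, then incubated 1 h at 4 °C with 500 nM of an in vitro-transcribed 260-nt 3′ UTR oligo pool in 25 mM Tris-HCl, 150 mM KCl, 3 mM MgCl2, BSA and SUPERase IN. Bound RNA was washed, eluted with biotin, reverse transcribed, PCR-amplified and sequenced. Binding is R, each oligo's mapped-read-normalized abundance in the bound sample divided by its abundance in input. Duplicates used two independent protein batches.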
In the case of B1, the binding signal is reported as 0.487 R (bound/input frequency ratio). B2 was tested, and the binding signal was 1.04 R (bound/input frequency ratio). For B3, the binding signal was 0.125 R (bound/input frequency ratio). For B4, the binding signal was 0.216 R (bound/input frequency ratio).
